High-throughput results: PubChem BioAssay, National Center for Advancing Translational Sciences (NCATS)
Shown are actives, neighbours in structure and some others; about 1.9% of the full set was active somewhere.
MLL CXXC-DNA inh: qHTS Fluorescence Polarization Assay for Inhibitors of MLL CXXC domain - DNA interaction. Histone-lysine N-methyltransferase 2A (Homo sapiens), Q03164. MLL-CXXC / FITC-HOXA9 DNA fluorescence polarization. Potency, µM (highest dose often 115 µM), without a hit: at the highest dose activity change, negative = inhibition, usual class: inhibitors. 0.037% of 290,000 active; active means well fitted inhibition curve with a large enough effect in the polarisation, with a control signal flat, not every such curve was filed as active; inconclusive means small, poorly fitted or top-dose-only effect, or effect the other way, or a change in a side signal; inactive means no such curve, though single readings can be large or run the other way; the % refers to the polarisation; further: potency means the concentration at half of the fitted maximal effect
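Fluorescence polarization: 7 uM MLL-CXXC (stock) preincubated 5 min with compounds, then 50 nM fluorescein-HOX-A9 DNA (stock) added; 30 min ambient. Buffer 50 mM Tris-HCl pH 7.5, 50 mM NaCl, 1 mM DTT, 0.05% BSA.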
Epigenetic derep: Quantitative High-Throughput Screen for Regulators of Epigenetic Control; 0.2% of 280,000 active; Potency, µM (doses to about 53.9 µM), inactives show at the top dose GFP activation, hits mostly activators; murine LDR cells, GFP reporter derepression, 30 h; active means well fitted activation curve with a large enough effect; inconclusive means small, poorly fitted or top-dose-only effect; further: potency means the concentration at half of the fitted maximal effect; % of control where 0% means no effect; nearly all actives have a fitted effect of over 60% in size
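Readout is the number of GFP-expressing murine LDR cells, counted by cytometry following washing. Cells were treated with compound for 30 h at 37 C; the stably integrated CMV-GFP locus is normally silent.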
Menin-MLL TR inh: qHTS Assay for Inhibitors Targeting the Menin-MLL Interaction in MLL Related Leukemias: Competition With Texas Red Labeled MLL-derived Mutant Peptide; O00255; Menin + Texas Red MLL mutant peptide, fluorescence polarization; Potency, µM (top dose mostly 61.6 µM), for inactives: at the highest dose FP activity change, negative = inhibition, most hits filed as inhibitors; 0.23% of 270,000 active; AID 1768, 2009; active means well fitted inhibition curve with a large enough effect in the polarisation, with a control signal flat, not every such curve was filed as active; inconclusive means small, poorly fitted or top-dose-only effect, or effect the other way, or a change in a side signal; inactive means no such curve, though single readings can be large or run the other way; the % refers to the polarisation; further: potency means the concentration at half of the fitted maximal effect; % of control where 0% means no effect
ClpP mod: qHTS Assay for Activators of ClpP | ATP-dependent Clp protease proteolytic subunit (Bacillus subtilis (strain 168)), P80244 | purified B. subtilis ClpP, FRET peptide cleavage, 20 min | Potency, µM (series often up to 57.5 µM), for inactives: top-dose activity change, negative = active | 1.9% of 340,000 active | AID 651965, 2013; active means well fitted falling curve with a large enough effect; inconclusive means small, poorly fitted or top-dose-only effect; inactive means no such curve, though single readings can be large or run the other way; further: potency means the concentration at half of the fitted maximal effect; the source files actives as falling curves though it sought activators and does not explain the sign; nearly all actives have a fitted effect of over 65% in size
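Buffer: 100 mM Tris/HCl pH8, 100 mM KCl, 0.05% low protease BSA, 2.5% glycerol, 0.01% Tween-20. ClpP 10 microg/mL final; 20 min RT; delta FRET normalized to ADEP and DMSO controls.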
Menin-MLL FL inh: qHTS Assay for Inhibitors Targeting the Menin-MLL Interaction in MLL Related Leukemias: Competition With Fluorescein Labeled MLL-derived Peptide. FP activity change, % at 61.4 µM. Fluorescence polarization, fluorescein-MLL peptide displacement from menin. 290,000 tested, under 10 active; active means well fitted curve in the direction sought with a large enough effect in the polarisation, not every such curve was filed as active; inconclusive means small, poorly fitted or top-dose-only effect, or effect the other way, or a change in a side signal; inactive means no such curve, though single readings can be large or run the other way; the % refers to the polarisation; further: % of control where 0% means no effect
PINK1 expr mod: A Quantitative High throughput Screen to Identify Chemical Modulators of PINK1 Expression; PINK1 immunofluorescence, high-content cytometry, 24 h; Potency, µM (titrated, usually from 76.6 µM), inactives show at the highest dose activation (PINK1 increase), hits mostly activators; 0.2% of 410,000 active; AID 624263, 2012; active means well fitted activation curve with a large enough effect; inconclusive means small, poorly fitted or top-dose-only effect; cell line not stated here; further: potency means the concentration at half of the fitted maximal effect; % of control where 0% means no effect; nearly all actives have a fitted effect of over 65% in size
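Compound titrations (5 concentrations, 24 h) on a stable cell line; DMSO and CCCP controls. Endpoint: fixed-cell PINK1 immunofluorescence with mitochondrial, cell and nuclear markers, scanned by microplate cytometer.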
Starred values were filed as active, the others as inactive; ? = inconclusive; · = no result shown; ! = repeats disagree; [ ] = dose if it differs, or a comment.

SMILES	MLL CXXC-DNA inh	Epigenetic derep	Menin-MLL TR inh	ClpP mod	Menin-MLL FL inh	PINK1 expr mod
CCc1cc(=O)oc2cc(C)cc(OCC(=O)NC(Cc3ccc(Cl)cc3)C(=O)O)c12 (configuration not stated)	17%	·	21%	5%	-3	0%
CC(C)n1nc(C(=O)Nc2nc3ccc(S(C)(=O)=O)cc3s2)c2ccccc2c1=O	-8%	5%	20%	-2%	3	13%[38.3 µM]
Cc1ncc2c(c1CNC(=O)/C=C/c1cccs1)CCN(C(=O)c1noc3c1CCCC3)C2	·	·	·	·	·	1%
COc1cccc(-n2c(=O)c3sc4ccccc4c3n(CC(=O)Nc3cccc(Cl)c3)c2=O)c1	·	-2%	·	4%	·	1%
Cc1nn(C)c2c1c(-c1ccccc1)cc(=O)n2Cc1c(F)cccc1Cl	·	0%	·	-28%	·	1%
COc1ccc(-c2ccc([C@H]3[C@H]4C=CC[C@@H](C)[C@@H]4C(=O)N3Cc3ccccc3)c(F)c2)cc1OC	-1%	2%	·	3%	7	6%
CN(C)c1cc(N2CCOCC2)nc(C#N)n1	·	·	·	-1%	·	2%
CC(C)c1nc(NCC2CCCO2)c(C#N)c2c1COC(C)(C)C2 (configuration not stated)	-4%	-1%	-11%	28µM*	-1	-2%
CCCC(=O)NC(c1ccc(OC)cc1)c1c(O)ccc2ccccc12 (configuration not stated)	-8%	·	45%	·	-3	15%
O=C(Oc1ccc2ccccc2c1)c1ccccc1	222%	-1%	?	0%	1	0%[38.3 µM]
CCc1ccc(-n2nc(C)c3c(C(=O)Nc4cccc(C(F)(F)F)c4)cc(C)nc32)cc1	·	-1%	·	22µM*	·	4%
CC(=O)N1CCc2cc3nc(C)cc(C)c3cc21	-6%	-3%	-1%	25µM*	2	0%
O=c1c2c(nc3cc(-c4ccccc4)[nH]n13)CCS2	1%	0%	-22%	10µM*	1	-2%
C=C(C)Cn1c(CCNC(=O)CC)nc2ccccc21	4%	-1%	12%	32µM*	-6	-1%
CSc1nc(NCC(C)O)c2c3c(sc2n1)CN(C)CC3 (configuration not stated)	?	·	3%	4%	-20	0%
Cc1[nH]c(=O)c(C#N)c2c1COC(C)(C)C2	4%	-1%	6%	·	-4	-1%
Nc1nnc(SCC(=O)c2ccccc2)s1	2%	-3%	-1%	0%	-2	3%
Cc1cc(-c2nnc(CCC(=O)NCC(C)c3ccccc3)o2)no1 (configuration not stated)	15%	·	·	-11%	·	0%
Cc1cccc(CNC(=O)c2cnn(-c3ncc(C)c(-c4cccs4)n3)c2C2CC2)n1	·	·	·	·	·	-1%
CCCCNC(=O)CC(C(=O)N1CCc2ccccc21)n1ccnc1 (configuration not stated)	-9%	0%	6%	-3%	0	24%[38.3 µM]
COc1cc(OC)cc(-c2ncc3ccccn23)c1	-6%	0%	-10%	25µM*	1	4%
CC(C)CCN1C(=O)N(c2ccccc2)C(=O)C1CC(=O)Nc1ccc(Cl)cc1 (configuration not stated)	·	-1%	·	-1%	·	0%
O=C(O)CCCNc1cc(N2CCN(C(=O)c3ccco3)CC2)c2noc3c2c1C(=O)c1ccccc1-3	?	·	16µM*	0%	?	?
Cc1ccc(Oc2ccc(/C=N/O)cn2)cc1	1%	-2%	17%	16µM*	0	0%
Cc1cc(NC(=O)CSc2nnc(-c3cccnc3)n2Cc2ccccc2)no1	4%	-5%	-6%	3.2µM*	-2	1%
SMILES	MLL CXXC-DNA inh	Epigenetic derep	Menin-MLL TR inh	ClpP mod	Menin-MLL FL inh	PINK1 expr mod
COC(=O)c1ccc(CN2CCC3(CCC(CNC(=O)c4ccco4)O3)CC2)cc1 (configuration not stated)	·	·	·	·	·	2%
CC1(C)CC(Nc2ccc(Nc3ccccc3)cc2)CC(C)(C)N1	-3%	0%	20µM*	0%	2	1%
COCC1CCCN(Cc2ccc3c(c2)CN(C(=O)c2cn4ccc(C)cc4n2)CCO3)C1 (configuration not stated)	·	·	·	·	·	1%
COc1ccc(Cl)cc1NC(=O)CSc1cccc[n+]1[O-]	·	·	·	2%	·	-3%
C=CCNC(=O)c1ccc2nc(-c3ccccc3)c(-c3ccccc3)nc2c1	5%	4%	1%	20µM*	0	-4%
CC(C)Cc1cc(-c2ccco2)c(C#N)c(N)n1	1%	-3%	-9%	3.2µM*	8	0%
COCC(=O)Nc1cc(C(=O)NC2CCc3ccccc32)c2c(c1)nc(-c1ccncc1)n2C (configuration not stated)	·	·	·	·	·	0%
COc1ccc(OC)c2c(C)cc(N3CCN(C(=O)c4ccc(C)cc4)CC3)nc12	1%	0%	-15%	·	0	-1%
CC1=C(C(N)=O)C(c2cccnc2)n2nc(-c3cccc(C)c3)nc2N1 (configuration not stated)	2%	0%	-17%	32µM*	0	1%
O=C(NC1CCCC1)C1C(c2ccccc2)=Nc2ccccc2N1C(=O)c1cc(Cl)cc(Cl)c1 (configuration not stated)	·	·	·	-13%	·	·
Oc1nc(Nc2cccc(Cl)c2)sc1/C=C1\C=Nc2ccccc21	15%	0%	?	-4%	?	11%
Cc1ccc(Oc2nc3c(C)cccn3c(=O)c2/C=C(\C#N)C(N)=O)cc1	-10%	-1%	·	1%	1	6%
O=C(c1ccc(F)c(S(=O)(=O)N2CCOCC2)c1)N1CCN(c2ccc(F)cc2)CC1	·	·	·	0%	·	1%
Cc1nn(-c2ccccc2)c2sc(C(=O)Nc3cccc(Cl)c3)cc12	·	1%	·	-30%	·	16%
COc1ccc(-c2nnc(NC(=O)CSc3ccccc3)s2)cc1OC	-3%	1%	-3%	22µM*	-2	8%
COc1ccc(NC(=O)c2oc3ccccc3c2NC(=O)c2cc3ccccc3o2)c(OC)c1	·	3%	·	?	·	1%
CCN(C(=O)CSc1nc(-c2ccccc2)no1)c1cccc(C)c1	·	-1%	·	0%	·	13µM*
COc1cc2c(cc1NC(=O)COC(=O)C1CC(=O)N(Cc3ccco3)C1)oc1ccccc12 (configuration not stated)	1%	0%	12%	25µM*	1	1%
COc1ccc(Nc2c3c(nc4ccc(NC(=O)c5cc(Cl)ccc5OC)cc24)CCCC3)cc1OC	·	5%	·	82%	·	5%
CN(C)c1ccc(/C=C/c2cc[n+](C)c3ccc4ccccc4c23)cc1	·	·	·	1%	·	4.5µM*
